Results reported in PubChem BioAssay AID652039 (The Scripps Research Institute Molecular Screening Center, 2013).
About 3,300 (0.89%) of roughly 370,000 compounds were called active. The full list was thinned out, with actives kept by preference. Values without a mark were called inactive.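 Rule for the calls: active = activation above the mean of all tested compounds plus 3 SD, computed per campaign excluding outliers beyond control limits (cut at about 13% in these data); inactive = the rest.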

Target: Kallikrein-7 (Homo sapiens) (UniProt P49862)
Sequence (P49862 whole entry, looked up): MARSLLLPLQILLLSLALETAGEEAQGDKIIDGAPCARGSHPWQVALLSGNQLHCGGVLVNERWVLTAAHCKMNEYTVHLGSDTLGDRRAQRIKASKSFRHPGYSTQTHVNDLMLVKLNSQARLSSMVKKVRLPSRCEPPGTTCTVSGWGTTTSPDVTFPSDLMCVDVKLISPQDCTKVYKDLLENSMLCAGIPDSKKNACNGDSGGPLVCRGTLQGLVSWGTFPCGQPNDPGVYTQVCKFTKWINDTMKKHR
Experiment: activation of human kallikrein-7 proenzyme – biochemical, fluorescence intensity, primary screen (AID 652039)
Settings: purified proKLK7, EDANS-DABCYL substrate fluorescence; at 7 µM; active compounds read high; 100% is mature enzyme control, 0% vehicle

SMILES | activation
CCN(CC)CCCNC(=O)c1cc2c(=O)[nH]c3ccc(C)cc3c2s1 | 23.3% (active)
COc1ccc(S[C@]2(C(=O)N(C)C)CC(=O)N(c3ccc(OC)cc3)[C@@H]2c2ccc(OC)cc2)cc1 | 0.22%
COc1ccc(OC)c(Cc2cnc3nc(N)nc(N)c3c2C)c1 | -0.29%
C/C(=N\NC(=O)CNc1cccc2ccccc12)c1ccc(Br)s1 | 2.95%
Cc1c(CC(=O)NCC(=O)NCC(=O)O)c(=O)oc2cc3oc4c(c3cc12)CCCC4 | -11.5%
COc1ccc(C(=O)OCCN2CCN(C3CN(Cc4cn(Cc5ccccc5F)nn4)S(=O)(=O)C3)CC2)cc1OC (stereo not drawn) | 0%
CCCCCCc1cc2cc(-c3nnc(-c4cccc(OC)c4)o3)c(=O)oc2cc1O | -1.12%
C=CCOC/C=C/C#CCN(CC=C)Cc1ccc(OC)cc1OC | 0.82%
O=C(Nc1ccc(Br)cc1)OCCN1C(=O)CCC12CCC(c1ccccc1)CC2 (stereo not drawn) | 0.49%
COc1ccc(Cn2cc(CN3[C@@H](CC(C)C)COc4cc(Br)ccc4S3(=O)=O)nn2)cc1 | 0.02%
O=C(NCc1ccc(Cl)cc1)C1CCCN(c2nc3ccccc3o2)C1 (stereo not drawn) | 0.03%
Cc1ccc(O)c(CCc2ccccc2)n1 | -0.18%
O=C(Nc1cccc(Cl)c1)OC1CC2CC1[C@H]1CCCCN1[C@H]2Cc1ccccc1 (stereo partly drawn) | -0.47%
Cc1ccc(CSc2nnc(SCC(=O)NN=Cc3cc(Br)ccc3F)s2)cc1 | -0.39%
Nn1c(SCC(=O)Nc2cccc3ccccc23)nnc1-c1cc(-c2ccc(F)cc2)n[nH]1 | 0.42%
CN(C)Cc1cn(-c2ccc(-c3noc4c3C(=O)N(CC(=O)N3CCOCC3)CC4)cc2)nn1 | -0.76%
COC(=O)C1=CN(C)C=C(C(=O)OC)C1c1ccc(Cl)cc1Cl | 0.08%
Cc1cc(C)c2c(n1)nn1c(-n3ccnc3)cc(C)nc21 | 15.7% (active)
N#CCC[C@H]1CC[C@]2(CCCN(Cc3ccc(Cl)cc3)C2)O1 | 0.36%
O=C(CCCCCN1C(=O)C2C3C=CC(C3)C2C1=O)Nc1ccccc1 (stereo not drawn) | -1.05%
COC(=O)c1cc(S(=O)(=O)N2CCN(C(=O)C3CCCO3)CC2)cn1C (stereo not drawn) | -0.37%
Cc1cccc(C)c1NC(=O)COC(=O)c1c(C)nn(-c2ccccc2)c1C | 0.05%

SMILES | activation
COc1cccc(-c2nc3n(n2)C(c2ccccc2Cl)C(C(N)=O)=C(C)N3)c1 (stereo not drawn) | 0.67%
COC(=O)c1cc(N2CCNCC2)nc2ccccc12 | 78.9% (active)
Cc1ccc(Cn2cc(CN3[C@@H](C)COc4cc(Br)ccc4S3(=O)=O)nn2)cc1 | 0.74%
CCOC(=O)c1csc(NC(=O)C2CCCN(S(=O)(=O)c3ccc(Cl)s3)C2)n1 (stereo not drawn) | 0.6%
CC(=O)N1C(=O)C2(Nc3ccccc3N2)c2ccccc21 | -5.83%
CC(C)(C)C(=O)N1CCC[C@@]1(CO)C(=O)O | 0.12%
COc1ccc(C(=O)NCC2CCCN2S(=O)(=O)c2cccs2)cc1OC (stereo not drawn) | 0.25%
COc1cc(/C=C/C(=O)Nc2ccc(OC)c(S(=O)(=O)N3CCOCC3)c2)ccc1OCC#N | 40.2% (active)
O=C(c1cccc(C(F)(F)F)c1)N1CC[C@H]2[C@H](CCCN2Cc2cc(F)cc(F)c2)C1 | 0.19%
COC(=O)[C@]12C[C@H](CC(=O)NCCc3ccccc3OC)C(=O)N(Cc3ccco3)C1=C[C@H](C(C)C)O[C@@H]2C1CC1 | 0.66%
COc1ccc(-c2cc(-c3nnc(SCC(=O)Nc4cccc5ccccc45)n3N)[nH]n2)cc1 | 0.07%
CC1CCN(c2ccc(C(=O)O)cc2NS(=O)(=O)c2ccc(Br)s2)CC1 | 0.65%
CCOC(OCC)c1ccc(/C=C\c2nccc(N)n2)cc1 | 47.7% (active)
O=S1(=O)c2ccc(Br)cc2OC[C@H](Cc2ccccc2)N1Cc1cn(Cc2ccccc2)nn1 | -0.03%
COc1ccccc1CNC(=O)COC(=O)CNS(=O)(=O)c1ccc(NC(C)=O)cc1 | -0.12%
Cc1cc([N+](=O)[O-])nn1Cc1ccc(F)cc1 | 0.68%
COc1cccc(/C=C2\CC3(OC(C)=O)CCCN2C3)c1 (stereo not drawn) | 0.57%
C[C@@H]1C(c2ccc(F)cc2)=NN(c2ccc(Br)cc2)[C@H]1C(=O)N1CCOC1=O | 37.1% (active)
Cc1cc(C(=O)OCC(=O)Nc2nccs2)c2ccccc2n1 | -2.12%
COc1ccccc1C(=O)NC1CCCCN(C(C)C)C1=O (stereo not drawn) | 0.9%
C[C@H](C(=O)N(C)c1ccccc1)[C@@H](O)c1ccc2ccccc2c1 | -0.85%
CCCCCCN1CCS(=O)(=O)N(Cc2ccc(C(F)(F)F)cc2)C(C(=O)OC)C1 (stereo not drawn) | 0.5%

SMILES | activation
CN(C(=O)COc1ccccc1)c1nnc(-c2ccncc2)s1 | 15.3% (active)
COc1ccc(-n2c(SCC(=O)NC3CCCC3)nnc2-c2ccncc2)cc1 | 0.32%
COc1ccc(CCNC(=O)COC(=O)c2cc(=O)c3ccccc3o2)cc1 | 0.13%
Cc1ccc(-c2noc(-c3ccccc3C(=O)NCC3CCCO3)n2)cc1 (stereo not drawn) | 0.54%
COC(=O)[C@]12C[C@H](CC(=O)N3CCOCC3)C(=O)N(Cc3ccc(Cl)cc3Cl)C1=C[C@H](C(C)C)O[C@@H]2C1CC1 | 0.16%
COC(=O)[C@]12C[C@H](CC(=O)NCc3ccccc3)C(=O)N(CCc3ccc(OC)c(OC)c3)C1=C[C@H](C(C)(C)C)O[C@@H]2C | 0.13%
Cc1c[nH]c2cccc(-c3ccc(Cl)cc3)c12 | 0.5%
CC[C@@H](CCC(=O)N(c1ccccc1)c1ccccc1)C1CC1 | 0.23%
CC(C)CCNc1nc(N2CCCC2)c2c(c1C#N)CCN(C)C2 | -0.46%
Cc1ccc(-n2c(SCC(=O)Nc3cccc4ccccc34)nnc2-c2ccco2)cc1 | -0.44%
Cc1sc2nc(SCC(=O)c3ccc(O)c(O)c3)n(Cc3ccco3)c(=O)c2c1C | -0.81%
COc1ccc(S(=O)(=O)N2CCN(C(=O)N(C)C)C2C)cc1 (stereo not drawn) | 0.63%
COc1ccc(C(=O)COC(=O)c2ccc3ccccc3n2)cc1 | 0.19%
CCCCc1cc(=O)oc2cc(C)cc(OCc3nn[nH]n3)c12 | 12.8% (active)
COC[C@@H]1CCCN1c1ccc2c(c1)O[C@H](C)CCN(C1CC1)S2(=O)=O | -0.36%
CSc1ccc(C=Nn2c(-c3ccc(F)cc3)n[nH]c2=S)cc1 | -0.19%
O=C(NC1CCC1)c1ccc(C#Cc2cccc(F)c2)c[n+]1[O-] | -0.32%
COc1ccc2nc(-c3ccccn3)ccc2c1 | 20.9% (active)
Cc1cc2c(nc1C)CCCN2C | 38.3% (active)
CCC(=O)Nc1ccc2nn(-c3ccc(F)cc3)nc2c1 | 7.33%
Cc1ccc(-n2c(SCC(=O)Nc3ccc(S(=O)(=O)Nc4nccs4)cc3)nnc2-c2ccncc2)cc1 | 0.08%
COc1ccc(CN(CCN2CCOCC2)C(=O)c2ccc(C)cc2)cc1OC | 0.42%

SMILES | activation
O=C(OC12CCCN(C1)/C(=C/c1cccnc1)C2)C1CCCC1 (stereo not drawn) | 0.01%
CCOC(=O)[C@]12CCCC=C1N(Cc1ccc(OC)cc1)C(=O)[C@@H]2CC(=O)NCc1cccs1 | -0.38%
Cc1cc(NS(=O)(=O)c2ccc(NC(=O)CSc3nnc(SCc4ccc(F)cc4)s3)cc2)nc(C)n1 | -0.24%
CC(C)N1C(=O)c2ccccc2NC(=O)C1C(=O)NCc1cccs1 (stereo not drawn) | 0%
COc1ccc(CCC(=O)Nc2ccc(Cl)c(S(=O)(=O)N3CCOCC3)c2)cc1OC | 0.18%
CC(C)Nc1ncnc2c1nnn2Cc1ccccc1 | 0.3%
CN(C)CCCn1c(N)c(C#N)c2nc(C#N)c(C#N)nc21 | 78.7% (active)
COc1ccc(N2CCN(C(=O)CSc3nnc4ncccn34)CC2)cc1 | 0.11%
CN[C@H]1C[C@H]2c3cc(N4CCOCC4)ccc3CCN2C[C@H]1[C@H](C)O | -0.23%
COc1cc2c(cc1OC)C(Nc1ccc(S(N)(=O)=O)cc1)=NC(C)(C)C2 | 0.68%
CCOC(=O)c1oc2c(CN3CCN(C)CC3)c(O)ccc2c(=O)c1-c1ccc(Br)cc1 | 0.69%
COC(=O)c1ccc(C2C3=C(Nc4nnnn42)c2ccccc2OC3)cc1 (stereo not drawn) | 30.4% (active)
CC(=O)Nc1cncc(-c2ccccc2CO)n1 | -0.16%
CCOC(=O)c1c(NC(=O)NC(C)(C)C)sc2c1CCN(C)C2 | 0.12%
CC(=O)OC12CCCN(C1)/C(=C/c1ccncc1)C2 (stereo not drawn) | 0.51%
CNc1nc(SC)nc(N(C#N)CC(=O)OC)n1 | -0.23%
Cc1oc2nc(SCC(=O)Nc3ccc(S(N)(=O)=O)cc3)nc(NC(=O)c3ccccc3)c2c1C | 16.3% (active)
CCN(C(=O)[C@@H](C1CC1)[C@@H](O)c1ccc2ccccc2c1)c1ccccc1 | 0.13%
CCOCCCNC(=S)Nc1ccc2nc(N3CCN(CC)CC3)cc(C)c2c1 | 2.27%
Cc1cc(S(=O)(=O)c2cc3ccc(O)c(C)c3oc2=O)ccc1F | 22.6% (active)
NC(N)=Nc1nc2ccc(Br)cc2c(=O)[nH]1 | -0.15%
CCS(=O)(=O)Nc1cc(C(=O)OC)ccc1C(=O)OC | 21.6% (active)
